Source: PubChem BioAssay
FUS suppressor: qHTS for Suppressors of FUS Proteinopathy: Primary screen using FUS-linked yeast assay | S. cerevisiae FUS-expressing, growth rescue, OD600, 24 h | Potency, µM (doses to about 76.6 µM), usual class: activators | actives 0.24% (n = 390,000);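 further: plate controls were DMSO vehicle for no effect and reference control for full effect; nearly all actives have a fitted effect of over 55% in size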
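Read-out: OD at 600 nm after 24hr at 30C, reporting rescue of FUS-induced yeast toxicity. Cells at OD 0.005 in galactose (2%) minimal medium; compounds tested in a dilution series; CP55940 titration from 92uM final as control.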
Abeta yeast res: qHTS for compounds that reverse cellular toxicity of Amyloid beta (A-beta) peptide in yeast: Primary Screen. Potency, µM (highest dose often 46.1 µM), actives largely listed as activators. yeast expressing A-beta42, growth rescue, OD600, 48 h; response scale: 0% DMSO, 100% iron-clioquinol control. actives 0.063% (n = 410,000). AID 1347071, 2019; further: nearly all actives have a fitted effect of over 55% in size
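Growth rescue measured by 600 nm absorbance after 48 h yeast culture at 30 C with compound. Values normalized between DMSO and an equimolar ferric chloride plus clioquinol control.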
Vif-A3G inh: qHTS for Inhibitors of Vif-A3G Interactions: qHTS. DNA dC->dU-editing enzyme APOBEC-3G (Homo sapiens), Q9HC16. HeLa A3G-eYFP + Vif (tagged APOBEC3G with the HIV-1 protein that degrades it), YFP fluorescence, overnight. Potency, µM (series often up to 46.1 µM), without a hit: top-dose activity, negative = active, most hits filed as inhibitors. actives 0.076% (n = 410,000); further: on the % scale 0 is the no-effect control and ±100 the full control effect; nearly all actives have a fitted effect of over 60% in size
Target sequence (Q9HC16 whole entry, looked up): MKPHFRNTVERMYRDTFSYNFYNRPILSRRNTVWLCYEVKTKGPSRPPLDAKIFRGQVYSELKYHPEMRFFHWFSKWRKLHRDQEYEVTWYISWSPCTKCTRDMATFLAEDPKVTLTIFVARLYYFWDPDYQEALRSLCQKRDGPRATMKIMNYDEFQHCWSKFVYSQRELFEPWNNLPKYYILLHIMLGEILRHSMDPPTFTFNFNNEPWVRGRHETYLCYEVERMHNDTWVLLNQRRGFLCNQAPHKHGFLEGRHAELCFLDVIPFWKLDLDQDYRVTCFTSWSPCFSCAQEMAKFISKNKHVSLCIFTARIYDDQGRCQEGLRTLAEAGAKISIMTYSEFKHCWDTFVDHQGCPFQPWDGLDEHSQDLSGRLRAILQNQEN
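HeLa cells stably expressing Vif and C-terminally eYFP-tagged A3G, seeded overnight at 37 deg C, then exposed to compound by pintool overnight at 37 deg C. Rise in yellow fluorescence (Ex 488/Em 500-530, Acumen) marks blocked Vif-driven A3G degradation.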
GRP78 ERSR act: qHTS for Inducers of the Endoplasmic Reticulum Stress Response (ERSR) in Human Glioma: qHTS; U87-MG GRP78 promoter luciferase reporter, 16 h; Potency, µM, for inactives: top-dose activation, usual class: activators; actives 0.02% (n = 420,000); AID 602332, 2012; further: series mostly up to about 76 µM; % of control where 0% means no effect; nearly all actives have a fitted effect of over 35% in size
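Stably transfected U87-MG glioma cells carrying a GRP78-based luciferase sensor; 16 h compound incubation. Luminescence end-point read 10 min after Bright-Glo addition at room temperature.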
Vif-A3F inh: qHTS for Inhibitors of Vif-A3F Interactions: qHTS | HeLa A3F-eYFP + Vif (tagged APOBEC3F with the HIV-1 protein that degrades it), YFP fluorescence increase | Potency, µM (highest dose often 46.1 µM), for the others: at the highest dose activity, negative = active | actives 0.2% (n = 390,000); further: % of control where 0% means no effect; nearly all actives have a fitted effect of over 65% in size
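HeLa cells stably expressing A3F-eYFP plus Vif, plated and incubated overnight at 37 deg C, then exposed to compounds overnight at 37 deg C. Blocked degradation read as raised yellow fluorescence (Ex 488/Em 500-530).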
PINK1 expr mod: A Quantitative High throughput Screen to Identify Chemical Modulators of PINK1 Expression. PINK1 immunofluorescence, high-content cytometry, 24 h. Potency, µM (titrated, usually from 76.6 µM), inactives show at the highest dose activation (PINK1 increase), most hits filed as activators. actives 0.2% (n = 410,000). AID 624263, 2012; active means well fitted activation curve with a large enough effect; inconclusive means small, poorly fitted or top-dose-only effect; cell line not stated here; further: % of control where 0% means no effect; nearly all actives have a fitted effect of over 65% in size
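Cells are seeded, rested 12 hours, then given compound at five concentrations or DMSO for 24 hours. After fixation, blocking and antibody staining, PINK1 amount and mitochondrial localization are scored; CCCP serves as control.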
The depositor's hits bear a star; i = inactive; u = inconclusive; x = no result given; ! = not confirmed by another sample; [ ] = remark or other dose. Only some compounds are listed: those with a hit (about 0.69% of all), similar ones and a draw of the others. Unless noted, the call rests on the fitted dose curve; in most records, active means well fitted curve in the direction sought with a large enough effect; inconclusive means small, poorly fitted or top-dose-only effect, or another doubt; inactive means no such curve, though single readings can be large; an effect the other way counts as inactive or inconclusive. Potency means the concentration at half of the fitted maximal effect.

SMILES | FUS suppressor | Abeta yeast res | Vif-A3G inh | GRP78 ERSR act | Vif-A3F inh | PINK1 expr mod
CCCCn1c(NCc2cc(C)ccc2O)nc2ccccc21 | i | i | -8% | -3% | -11% | 16µM*
CC(C)CC(COCc1ccc(Cl)cc1)N1CCN(C(=O)c2cccc(C(F)(F)F)c2)CCC1=O (stereo not given) | 32µM* | i | 9% | -3% | -4% | 30%
Cc1cc2cc(C(c3nnnn3Cc3ccco3)N3CCc4ccccc43)c(=O)[nH]c2cc1C (stereo not given) | u | i | 5% | -6% | -1% | -1%
O=C(NCc1nnc2n1CCN(C(=O)/C=C/c1ccccc1)CC2)c1cccc(F)c1 | x | x | x | -4% | x | 0%
CC1CCN(S(=O)(=O)c2ccc(C(=O)Nc3nnc(C4CC4)o3)cc2)CC1 | u | 13µM* | 4% | -6% | 0% | 1%
CCc1cccc(C)c1NC(=O)CN1CCN(S(=O)(=O)c2ccc(C(C)(C)C)cc2)CC1 | 35µM* | i | 1% | 0% | 7% | 22%
CC1CCCN(CCOCCOc2ccc(Br)cc2Cl)C1 (stereo not given) | i | i | 1% | -5% | -13% | -1%
CC(C)c1c(C(=O)NCC(C)(C)N2CCOCC2)cnn1-c1nccc(-c2ccccc2F)n1 | x | x | x | -3% | x | 0%
COc1ccccc1N1CCN(c2nc(CNC(=O)c3sc(C)nc3C)nc3ccccc23)CC1 | x | x | x | -3% | x | 1%
CC(=O)c1ccc(Nc2nc3ccccc3nc2NS(=O)(=O)c2cccs2)cc1 | i | x | -6% | -3% | 15% | 40µM*
CCOC(=O)C1=C(c2ccccc2)NC(N)=NC1c1ccc(OCc2ccc(C(=O)OC)cc2)cc1 (stereo not given) | 25µM* | i | -15% | -18% | 2% | -1%
CCCc1nc2cccnc2n1C1CCN(C(=O)CC2NC(=O)c3ccccc32)CC1 (stereo not given) | x | x | x | 4% | x | 1%
CCN1CCCC1CNC(=O)c1cnn(-c2nccc(-c3cc4ccccc4o3)n2)c1C (stereo not given) | x | x | x | -2% | x | -1%
CCCn1nc(-c2ccccc2)c2nc3ccccc3nc21 | i | i | -13% | 0% | u | 10%
CCCC[n+]1c(/C=C/c2ccc(N(C)C)cc2)sc2ccccc21 | x | x | 0% | -7% | x | 5µM*
Cc1ccc2[nH]c(O)c(N=Nc3ccccc3[N+](=O)[O-])c2c1 | x | i | -3% | 2% | 9% | 0%
Cc1cc2oc3ccc(NCCCn4ccnc4)cc3c(=O)c2cc1C | i | i | u | -11% | 22µM* | 9%
COc1cccc(-c2cnc3c(NC=O)cc(-c4cc(OC)c(OC)c(OC)c4)cn23)c1 | 28µM* | i | u | -7% | x | 2%
Cc1ccc(N=C2NC(=O)/C(=C/c3cccn3C)S2)cc1C | i | i | u | 4% | u | u
Cn1c(=O)c(C#N)c(-c2ccc(F)cc2)c2cc(C(=O)c3cc(Cl)cc(Cl)c3O)cnc21 | i | i | -3% | 1% | -3% | 25µM*
CC(C)CC(COCc1cccc(C(F)(F)F)c1)N1CCN(C(=O)c2cccc(C(F)(F)F)c2)CCC1=O (stereo not given) | u | i | 2% | 1% | 3% | -1%
C[C@@H]1CN(Cc2ccc3c(c2)CN(Cc2cccn2-c2cccnc2)CCO3)C[C@H](C)O1 | x | x | x | -5% | x | -1%
COc1ccc(NC(=O)C2CC23CCN(Cc2cccc4ncccc24)CC3)cc1Cl (stereo not given) | x | x | x | -5% | x | 1%
Cc1nn2c(NCc3ccccn3)cc(C(C)(C)C)nc2c1-c1ccccc1 | u | i | -4% | 1% | 0% | 18µM*
CC(C)CNC(=O)COC(=O)c1cncc(Br)c1 | 4.5µM* | i | -2% | -2% | -8% | 14%[38.3 µM]
SMILES | FUS suppressor | Abeta yeast res | Vif-A3G inh | GRP78 ERSR act | Vif-A3F inh | PINK1 expr mod
Cc1ccc(C2C=C(c3ccccc3OC(F)F)Nc3ncnn32)cc1 (stereo not given) | x | i | -8% | -1% | 6% | -2%
CCCCCCCCN1C(=O)[C@H](CC(=O)N2CCN(C(=O)OCC)CC2)C[C@@]2(C(=O)OC)CC(C)(C)CC=C12 | u | i | x | x | x | x
O=C(Nc1cc(Cl)ccc1O)c1snnc1-c1ccccc1 | i | i | 4% | -6% | 0% | 11µM*
COc1cc(C=C2C(=O)c3ccccc3C2=O)ccc1O | i | i | 0% | 1% | 1% | 2%
CS(=O)(=O)c1ccc(-c2cccc3c2OC(CNC(=O)c2ccnc(Cl)c2)C3)cc1 (stereo not given) | x | x | x | -6% | x | -1%
CCCCCCCCN1C(=O)[C@H](CC(=O)N2CCCC2)C[C@@]2(C(=O)OC)CCCCC=C12 | 6.3µM* | u | x | x | x | 3%
Cc1cc(C)n(-c2ccc(C(=O)N3CCc4c(cnc(C)c4CNC(=O)c4ccccc4F)C3)cc2)n1 | x | x | x | -5% | x | 2%
Oc1ccccc1Nc1nc2ccccc2n2nnnc12 | i | i | x | x | x | 17%
Cc1oc(-c2ccccc2NC(=O)c2ccsc2)nc1CN(C)CC1CC=CCC1 (stereo not given) | x | x | x | -6% | x | 0%
O=C(C1CCN(S(=O)(=O)c2cccc3cccnc23)CC1)N1CCN(c2ccc(Cl)cc2)CC1 | 28µM* | i | 2% | -3% | 1% | 2%
NC(=O)[C@H](Cc1cc2ccccc2s1)NC(=O)[C@@H]1CC2(CC(c3cccc(NC(=O)[C@@H]4CCC(=O)N4)c3)=NO2)CN1C(=O)/C=C/c1c(F)cccc1Cl (stereo not given in full) | u | i | -3% | -5% | -4% | 2%
Cc1sc2cc3c(c(C(=O)c4ccccc4)[n+]2c1C)-c1cccc2cccc-3c12 | i | i | -9% | -4% | 17% | u
O=C(NCc1nc2ccccc2[nH]1)C1=C[C@@H](c2ccc(C(F)(F)F)cc2)C[C@@H](OCc2ccc(CO)cc2)O1 | 32µM* | i | -15% | -5% | 3% | 3%
NC(=O)N/N=C/c1sc(N2CCCCC2)nc1-c1cccs1 | i | i | u | 2% | 3% | 0%
COc1ccc(/C=C/C=C2\NC(=S)NC2=O)cc1 | i | i | u | 6% | 13µM* | u
CCC(C)Sc1cc(-c2nc3ccc(C)cn3c2NCc2ccccc2)ccc1OC (stereo not given) | 32µM*! | i | -7% | -5% | 0% | u
Cc1nc2ccc(NC(=O)c3cc(S(=O)(=O)N(C)c4ccccc4)ccc3Cl)cc2s1 | i | i | -10% | 0% | 22µM* | 25%
O=C(N/N=C/c1cc([N+](=O)[O-])ccc1O)c1c[nH]c2ccccc12 | i | i | 0% | -2% | 2% | 35µM*
